From the supplement of paper PMC10732440 come the findings set out here.

± gives the standard deviation of the averaged measurements.

The experiment deals with Caenorhabditis elegans N2 infected with Nematocida parisii ERTm1. Briefly: progeny production relative to DMSO uninfected control; higher = more progeny despite microsporidia infection (inhibition of infection with low host toxicity). To be noted: infection time 6 days; 40 µM. In short, it runs like this: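 Wild-type C. elegans L1 larvae, synchronised by bleaching, were added at 100 per well to 96-well plates containing K-medium, E. coli OP50 and 15,000 N. parisii spores/μL, and compound was pinned in to 100 μM or 40 μM in 1% DMSO. The plates were shaken at 21°C for 6 days, after which worms were stained with Rose Bengal, scanned on a flatbed scanner and counted using WorMachine. Each compound and dose was run three times. Progeny production is expressed as a percentage of wells with vehicle but no spores, averaged over the replicates.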
As to `CN(C)CC(=O)Nc1ccc2[nH]c(=O)c3ccccc3c2c1`, the progeny production turned out to be 3.86 ± 0.4%.

Compound `Oc1cc(-c2cccc3ccccc23)[nH]n1` displayed a progeny production of 2.92 ± 0.16%.

As to `O=C(N[C@H](Cc1cccc2ccccc12)C(=O)NCCc1c[nH]cn1)C1Cc2ccccc2C1`, the progeny production amounted to 7.87 ± 3.1%.

Consider `Cc1cc(C2CCCCC2)n(O)c(=O)c1`, for which the progeny production is 5.34 ± 2.3%.

`Cc1[nH]c2ccccc2c1CC(=O)N[C@@H](Cc1ccccc1)C(=O)N(C)c1ccccc1` had a progeny production of 4.28 ± 2.4%.

As for `Cc1ccc(C)c(OCCCCCCN2C[C@H](O)[C@@H](O)[C@H](O)[C@H]2CO)c1`, the progeny production amounted to 3.54 ± 0.93%.

Regarding `O=C(CCc1ccc2c(c1)OCO2)NCc1ccc(-c2ccccc2F)cc1`, the progeny production amounted to 5.04 ± 3.2%.

`N#Cc1cc([N+](=O)[O-])ccc1Oc1ccccc1Cl` displayed a progeny production of 5.2 ± 2%.

Consider `Oc1c(C(Nc2nc3ccccc3s2)c2ccc(OC(F)F)cc2)ccc2cccnc12` (centres undefined), for which the progeny production is 3.08 ± 0.27%.

For `Cc1c(OCC(F)(F)F)ccnc1C[S+]([O-])c1nc2ccccc2[nH]1` (centres undefined), the progeny production stood at 6.74 ± 4.3%.

The compound `Nc1nc(=O)c(Br)c(-c2ccccc2)[nH]1` displayed a progeny production of 5.86 ± 5.3%.

Compound `O=C(O)C(Cc1c[nH]c2ccccc12)N1C(=O)c2ccccc2C1=O` (centres undefined) returned a progeny production of 6.93 ± 1.2%.

The compound `COc1cc(C2C3=C(CC(C)(C)CC3=O)Nc3ccccc3N2C(C)=O)ccc1OCc1ccccc1` (centres undefined) registered a progeny production of 2.3 ± 0.93%.

`Nc1ccc2oc(=O)ccc2c1I` displayed a progeny production of 3.87 ± 2.3%.

Consider `NCc1ccc(S(N)(=O)=O)cc1`, for which the progeny production was found to be 5.64 ± 3.5%.

For `NC(=O)c1c(N)sc2c1CCCCC2`, the progeny production stood at 3.71 ± 1.1%.

Take `O=c1cc(Nc2ccc3ccccc3c2)[nH]c(=O)[nH]1`: the progeny production turned out to be 7.88 ± 1.4%.

`O=[N+]([O-])/C(Br)=C/c1ccc(Br)o1` displayed a progeny production of 5.77 ± 1.4%.

Compound `CCNC(=O)Nc1cc2c(-c3ccnc(C)c3)ccc(CNC(=O)OC)c2cn1` had a progeny production of 4.61 ± 1.9%.

With `O=C(/C=C\n1cnc(-c2cc(C(F)(F)F)cc(C(F)(F)F)c2)n1)NNc1ccccn1`, the progeny production turned out to be 3.49 ± 1.1%.

For the compound `O=C(O)CSc1cc(NS(=O)(=O)c2cccc3cccnc23)c2ccccc2c1O`, the progeny production came out at 6.14 ± 2.5%.

Take `NC(=O)[C@@H]1CC[C@@H]2CN1C(=O)N2OS(=O)(=O)O`: the progeny production stood at 8.69 ± 1.4%.

`O=S(=O)(Nc1ccc(-n2cccc2)cc1)c1ccc(Cl)c(Cl)c1`: the progeny production is 6.12 ± 3.2%.

`CC(C)(C)NC(=O)N[C@H](C(=O)N1C[C@H]2[C@@H]([C@H]1C(=O)NC(CC1CCC1)C(=O)C(N)=O)C2(C)C)C(C)(C)C` (some centres undefined) gave a progeny production of 3.73 ± 0.22%.

With `COc1cccc(N2CCN(C3=Nc4c(F)cccc4[C@H](CC(=O)O)N3c3cc(C(F)(F)F)ccc3OC)CC2)c1`, the progeny production stood at 6.01 ± 2.9%.

`COc1cc(Cc2cc(N)nc(N)n2)cc(OC)c1OC`: the progeny production stood at 5.56 ± 1.2%.

On to `CC(C)(C)c1ccc(Oc2ccc(N)cc2)cc1`, for which the progeny production stood at 3.17 ± 1.1%.

In turn, `N#Cc1c(F)c(Cl)c(NCc2ccccc2)c(C#N)c1F` yielded a progeny production of 32.6 ± 17%.

The compound `COc1c(F)c(F)cc2c(=O)c(C(=O)O)cn(C3CC3)c12` gave a progeny production of 6.01 ± 4.3%.

For `CC(=O)N1CCN(c2ccc(OCC3COC(Cn4ccnc4)(c4ccc(Cl)cc4Cl)O3)cc2)CC1` (centres undefined), the progeny production worked out at 5.16 ± 2.3%.

As for `Cc1c(CN(C)C(=O)/C=C/c2cnc3c(c2)C(C)(C)C(=O)N3)oc2ccccc12`, the progeny production turned out to be 6.13 ± 3.2%.

For `CCc1nc(N)nc(N)c1C#CCc1ccccc1`, the progeny production is 8.69 ± 6%.

As for `CC(=O)Nc1cc(NS(=O)(=O)c2ccc(Cl)cc2)cc2c(Cl)[nH]nc12`, the progeny production worked out at 5.97 ± 4.1%.

`C[C@H](Cn1cnc2c(N)ncnc21)OCP(=O)(O)O` showed a progeny production of 6.28 ± 6.8%.

As to `CCc1nc2ccccn2c1C(=O)NCc1ccccc1`, the progeny production came to 6.11 ± 1.7%.

`Nc1nc(-c2ccccc2)nc2[nH]nc(Nc3ccc(C(F)(F)F)cc3)c12` returned a progeny production of 7.69 ± 2.2%.

`O=C(NN1C(=O)[C@@H]2[C@@H]3C=C[C@@H]([C@H]4C[C@@H]34)[C@@H]2C1=O)c1ccc(C(F)(F)F)cc1` had a progeny production of 3.22 ± 1.3%.

As to `COCCn1cnc2c(O)nc(Nc3ccccc3)nc21`, the progeny production came to 8.43 ± 4.5%.

Compound `Nc1cccc(-c2nc(N)nc(NC3Cc4ccccc4C3)n2)c1` registered a progeny production of 8.19 ± 3.8%.
